Inconclusive results are not listed. A call without a number means that no potency is given here. Calls of active or inactive are those of the source. Calls follow the shape of the full dose curve.
What follows are molecules tested against Atrial natriuretic peptide receptor 2 (Homo sapiens) (UniProt P20594) (assay: Natriuretic polypeptide receptor (hNpr2) antagonism - Pilot subtype selectivity assay (AID 1347050)). Settings: NPR2-expressing cells, cGMP antagonist-mode read-out; series mostly up to 38.3 µM.
Atrial natriuretic peptide receptor 2 (Homo sapiens), sequence (P20594 whole entry, looked up): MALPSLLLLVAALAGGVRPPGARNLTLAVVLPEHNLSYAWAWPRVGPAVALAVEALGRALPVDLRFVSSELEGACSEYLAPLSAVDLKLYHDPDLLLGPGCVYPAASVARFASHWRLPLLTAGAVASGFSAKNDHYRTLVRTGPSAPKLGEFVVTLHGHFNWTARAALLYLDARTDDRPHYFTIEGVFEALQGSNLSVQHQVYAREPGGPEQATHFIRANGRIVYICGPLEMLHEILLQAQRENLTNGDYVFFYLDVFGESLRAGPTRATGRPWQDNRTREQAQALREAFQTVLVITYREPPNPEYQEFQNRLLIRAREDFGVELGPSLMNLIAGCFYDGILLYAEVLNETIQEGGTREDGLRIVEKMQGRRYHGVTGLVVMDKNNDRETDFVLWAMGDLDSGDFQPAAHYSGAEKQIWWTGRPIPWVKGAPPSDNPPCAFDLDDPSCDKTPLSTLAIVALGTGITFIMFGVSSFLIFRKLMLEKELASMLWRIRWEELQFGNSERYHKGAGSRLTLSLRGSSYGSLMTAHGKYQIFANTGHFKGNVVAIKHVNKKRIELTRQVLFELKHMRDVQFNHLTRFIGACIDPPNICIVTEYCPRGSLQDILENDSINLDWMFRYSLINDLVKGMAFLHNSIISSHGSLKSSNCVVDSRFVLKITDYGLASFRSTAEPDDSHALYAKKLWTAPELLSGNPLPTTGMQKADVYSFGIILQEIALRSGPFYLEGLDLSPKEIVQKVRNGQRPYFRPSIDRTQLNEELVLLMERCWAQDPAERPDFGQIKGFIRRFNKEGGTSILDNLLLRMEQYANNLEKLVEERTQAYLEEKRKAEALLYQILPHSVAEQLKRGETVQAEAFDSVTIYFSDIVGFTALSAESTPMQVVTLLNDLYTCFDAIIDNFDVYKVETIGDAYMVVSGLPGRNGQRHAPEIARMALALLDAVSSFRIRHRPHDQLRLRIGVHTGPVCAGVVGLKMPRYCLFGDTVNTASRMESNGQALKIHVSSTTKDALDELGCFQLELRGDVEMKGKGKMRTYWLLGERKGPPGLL
Description: F. Fan, B. F. Binkowski, B. L. Butler, P. F. Stecha, M. K. Lewis, K. V. Wood, Novel genetically encoded biosensors using firefly luciferase. ACS Chem Biol 3, 346-351 (2008).
PROTOCOL TABLE (as described by Inglese J, Shamu CE and Guy RK. 2007)
SEQUENCE No. (e.g., 1, 2, 3, etc.); […] (e.g., Cells, Incubation, Reagent, etc.); VALUE and DESCRIPTION.
1. Cells. Seed 1500 HEK293 cGMP-sensor cells expressing hNpr2 per well in 4uL into Greiner 1536-well white/solid bottom high base, TC plates.
2. Incubation. Incubate plated cells at 37C in 5% CO2, 95% RH overnight.
3. Reagent. Add 1uL per well GloSensor reagent from Promega (2% final concentration) or CO2 independent media vehicle control to respective columns of Greiner 1536-well plates.
4. Incubation. Incubate plated cells at ambient temperature for 2 h., protect from light.
5. Compounds. Library compounds and DMSO vehicle control added at 23nL per well, transferred by Pin Tool.
6. Incubation. Incubate plated cells for 30 min. at ambient temperature, protect from light.
7. Detector. GloSensor baseline pre-read luminescence measured using CCD-based camera (Viewlux).
8. Compound. Add 1uL of hNppC peptide to 1 nM final concentration to stimulate hNpr2 or CO2 independent media as vehicle control.
9. Incubation. Incubate treated cells at ambient temperature for 20 min., protect from light.
10. Detector. GloSensor post-hNppC luminescence measured using CCD-based camera (Viewlux).
NOTES (numbers refer to Sequence numbers above)
1. HEK293 cells expressing hNpr2 and GIP/pGS-40F were grown to 85-95% confluence (48-72 h) in T175 culture flasks (CO2 independent media supplemented with 10% FBS, 1% Pen/Strep antibiotics, and 1 ug/mL puromycin). Trypsinize and harvest cells from T175 culture flasks and filter through 40 um cell strainer. Cells counted with Invitrogen Countess (30,000,000 - 50,000,000 cells/flask). Cells diluted to a final concentration of 375 cells/uL in CO2 independent media and a Millipore multidrop used to dispense 1500 cells per well (4uL/well) into 9 x1536-well Greiner White/Solid bottom, high base tissue-culture treated (TC) plates and one Aurora 1536-well Black/Clear bottom, low base, TC plate (for visual inspection of cell health throughout the duration of the assay).
2. Cells incubated for 24 h. at 37C in 95% RH incubator with metal lid having gas-exchange holes.
3. Prepare GloSensor Reagent (Promega): Reconstitute GloSensor luciferase substrate by adding 8.2mL Hepes buffer to 250mg substrate, mix well, protect from light and stored at -80C. Prepare a fresh 12% GloSensor solution in CO2 independent supplemented plating media (see above). Mix well and store at ambient temperature, protected from light. 1uL 12% GloSensor Luciferase Reagent added (2% final concentration) to respective columns of 9 x 1536-well Greiner plate with BioRaptr, 1uL CO2 independent plating media added to respective columns as vehicle control with BioRaptr.
4. Cells incubated for 2 h. at ambient temperature, protected from light with metal lid having gas-exchange holes.
5. 23nL of LOPAC1280 library compounds (7 plates) or DMSO vehicle control transferred to 9 Greiner white/solid bottom high base, TC plates in 7 interplate 1:5 titrations (see Yasgar, A. et al. 2008) with Pintool. Two of the 9 plates are DMSO-only in compound field at beginning and end of compound library-treated plates.
6. Cells incubated for 30-50 min. at ambient temperature protected from light with metal lid having gas-exchange holes.
7. Read cellular baseline GloSensor luminescence in presence of test library compounds on the ViewLux [Exposure = 10 s.; Gain = High; Speed = Slow; and Binning = 2X.]
8. hNppC peptide agonist solution prepared at 1 mM (in H2O) stock concentration. From this a working dilution was prepared at 6 nM in CO2 Independent media. […]
Potency is read from the fitted curve at half-maximal effect.

| Structure (SMILES) | Potency |
| --- | --- |
| O=C1NC(c2cccc([N+](=O)[O-])c2)=CCN1c1ccccc1O | inactive |
| N[C@@H](Cn1ccc(=O)c(O)c1)C(=O)O | inactive |
| O=C1NC(=O)/C(=C/c2ccc3c(c2)OC(F)(F)O3)S1 | inactive |
| COc1cccc2c1[C@@H]1CN(CCCCn3c(=O)[nH]c4c(sc5ncc(-c6ccccc6)nc54)c3=O)C[C@@H]1CO2 | inactive |
| CN(C)c1cc2c(Nc3ccc4c(cnn4Cc4ccccc4)c3)ncnc2cn1 | inactive |
| Cn1cnc2c(NCc3ccccc3)nc(NCCO)nc21 | inactive |
| O=[N+]([O-])c1ccc(-c2nc(-c3ccc(F)cc3)c(-c3ccncc3)[nH]2)cc1 | inactive |
| NC(N)=NCCCCN=C(N)N | inactive |
| Brc1ccc([C@H]2CN3CCSC3=N2)cc1 | inactive |
| Cc1nn(-c2ccccc2)c(C)c1/C=N/N1CCN(Cc2ccccc2)CC1 | inactive |
| COc1ccccc1N1CCN(CCN2C(=O)CC3(CCCC3)CC2=O)CC1 | inactive |
| Nc1ncnc2n[nH]c(Nc3ccc(F)cc3)c12 | inactive |
| Clc1ccc2c(c1)N=C(N1CCNCC1)c1ccccc1N2 | 14.7 µM (active) |
| C[N+](C)(C)CCO | inactive |
| COC(=O)C1=CO[C@@H](O)[C@@H]2C(CO)=CC[C@H]12 | inactive |
